# Reference: PubChem BioAssay (NCATS)
# Results filed as inconclusive are left out. Calls of active or inactive are those of the source. Unless noted, calls come from the whole dose curve; as a rule, active = well fitted curve in the direction sought with a large enough effect; inconclusive = small, poorly fitted or top-dose-only effect, or another doubt; inactive = no such curve, though single readings can be large; an effect the other way counts as inactive or inconclusive.
# What was measured:
# [1] = P-glycoprotein substrates identified in KB-8-5-11 adenocarcinoma cell line, qHTS therapeutic library screen (AID 1346987); note: nearly all actives have a fitted effect of over 65% in size; note: potency is the fitted concentration of half-maximal effect
# Outline: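 In this qHTS, P-gp-rich KB-8-5-11 cells received library compounds across a concentration range. Viability was quantified by luminescence after 72 h at 37 degree C.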
# [2] = qHTS to identify inhibitors of the type 1 interferon - major histocompatibility complex class I in skeletal muscle: primary screen against the NCATS Mechanism Interrogation Plate v5.0 (MIPE) Libary (AID 1347411); note: potency is the fitted concentration of half-maximal effect; nearly all actives have a fitted effect of over 65% in size
# Outline: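 HLA-B HiBit myoblasts, dexamethasone-free medium + 4 ng/ml IFN-b, 24 h compound, 11-pt 1:3 from 46 uM final. Readout: Nano-Glo HiBiT lytic luminescence after 10 min lysis, RT.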
# [3] = Primary qHTS for inhibitors of nuclear receptor binding SET domain protein 2 (NSD2) in an isogenic RCH-ACV NSD2 p.E1099K mutant (9B) (AID 1645876); note: nearly all actives have a fitted effect of over 70% in size; note: potency is the fitted concentration of half-maximal effect
# [4] = target: Glutathione peroxidase 1 (Homo sapiens) (UniProt P07203); assay: Primary qHTS Assay for Inhibitors of Recombinant Selenoprotein Glutathione Peroxidase 1 (GPX1) (AID 1845191); note: nearly all actives have a fitted effect of over 65% in size; note: potency is the fitted concentration of half-maximal effect
# Glutathione peroxidase 1 (Homo sapiens), sequence (P07203 whole entry, looked up): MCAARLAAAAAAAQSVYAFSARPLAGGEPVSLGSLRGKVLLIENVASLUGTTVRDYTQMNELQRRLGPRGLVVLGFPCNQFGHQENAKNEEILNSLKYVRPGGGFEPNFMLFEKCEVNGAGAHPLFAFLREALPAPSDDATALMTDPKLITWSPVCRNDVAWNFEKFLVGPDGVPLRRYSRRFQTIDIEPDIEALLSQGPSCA
# Outline: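 NADPH consumption tracked by fluorescence at 340/450 nm between t=0 and t=15 min, room temperature. Final mix: 10 nM GPX1, 100 nM glutathione reductase, 1 mM GSH, 0.5 mM NADPH, 0.5 mM cumene hydroperoxide, 0.01% BSA; 30 min compound–enzyme preincubation.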
# [5] = target: Phospholipid hydroperoxide glutathione peroxidase GPX4 (Homo sapiens) (UniProt P36969); assay: Primary qHTS Assay for Inhibitors of Recombinant Selenoprotein Glutathione Peroxidase 4 (GPX4) (AID 1845192); details: outcome: dose series up to 50 µM unless noted; note: % is set by controls: 0 for no effect and ±100 for the full control effect; nearly all actives have a fitted effect of over 65% in size
# Phospholipid hydroperoxide glutathione peroxidase GPX4 (Homo sapiens), sequence (P36969 whole entry, looked up): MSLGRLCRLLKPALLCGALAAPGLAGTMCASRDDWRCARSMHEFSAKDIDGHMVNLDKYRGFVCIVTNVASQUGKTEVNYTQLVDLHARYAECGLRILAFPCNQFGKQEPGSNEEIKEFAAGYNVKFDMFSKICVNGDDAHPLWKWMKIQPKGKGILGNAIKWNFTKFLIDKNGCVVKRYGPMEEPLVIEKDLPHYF
# Outline: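 NADPH consumption followed by fluorescence at 340/450 nm, t=0 and after 15 min at room temperature. Reaction started with cumene hydroperoxide (0.5 mM final) after 30 min compound–GPX4 preincubation; final 200 nM GPX4, 100 nM GR, 1 mM GSH, 0.5 mM NADPH.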
# [6] = qHTS drug screen for cell cycle checkpoint inhibitors in PARPi-resistant BRCA-mutant ovarian cancer cell lines. (AID 1963452; calls by dose curve); details: PEO1/OlaR viability, CellTiter-Glo luminescence, 96 h, stronger effect = lower value
# Outline: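 PEO1, PEO4 and PEO1/OlaR ovarian cancer cells, 600 per well, exposed 96 h at 37C to a dilution series. Viability read by CellTiter-Glo luminescence, normalized to DMSO and empty wells; activity summarized as Z-AUC.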
# [7] = qHTS assay to identify inhibitors of the type 1 interferon - major histocompatibility complex class I in skeletal muscle: Counter screen cell viability and HiBit confirmation (AID 1347412); details: iHSKM muscle cells + IFN-b, HiBiT or CellTiter-Glo, 24 h; note: nearly all actives have a fitted effect of over 60% in size; note: potency is the fitted concentration of half-maximal effect; for activity change, negative = inhibition: % is set by controls: 0 for no effect and ±100 for the full control effect
# Outline: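 Luminescence read-out: Nano-Glo HiBiT lytic signal from C-terminally HiBiT-tagged HLA-B in CRISPR-edited human myoblasts, plus CellTiter Glo ATP as viability counter screen. IFN-beta 4.0 ng/ml; 24 hrs treatment at 37 C, 5% CO2.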
# [8] = target: Cytochrome P450 3A4 (Homo sapiens) (UniProt P08684); assay: qHTS Assay for Inhibitors and Substrates of Cytochrome P450 3A4 (AID 884); note: potency is the fitted concentration of half-maximal effect; nearly all actives have a fitted effect of over 50% in size
# Cytochrome P450 3A4 (Homo sapiens), sequence (P08684 whole entry, looked up): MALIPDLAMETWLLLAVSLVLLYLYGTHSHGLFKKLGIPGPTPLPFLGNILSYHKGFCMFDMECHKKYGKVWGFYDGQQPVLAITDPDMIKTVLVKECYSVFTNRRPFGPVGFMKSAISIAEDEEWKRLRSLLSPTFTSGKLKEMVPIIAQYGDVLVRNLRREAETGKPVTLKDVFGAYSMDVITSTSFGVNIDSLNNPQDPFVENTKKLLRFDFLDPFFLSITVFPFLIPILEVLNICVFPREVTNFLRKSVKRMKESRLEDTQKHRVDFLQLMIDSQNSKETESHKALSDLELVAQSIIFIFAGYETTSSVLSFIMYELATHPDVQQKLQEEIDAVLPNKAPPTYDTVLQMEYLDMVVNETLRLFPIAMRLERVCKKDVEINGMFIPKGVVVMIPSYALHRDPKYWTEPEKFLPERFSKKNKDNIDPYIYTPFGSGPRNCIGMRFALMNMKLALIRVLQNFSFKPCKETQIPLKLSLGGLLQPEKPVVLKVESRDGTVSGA
# Outline: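 Luminescent readout of luciferin produced by CYP3A4 (20 nM) dealkylation of Luciferin-PPXE, 25 uM (its KM). NADPH-driven reaction ran 60 min at RT after 10 min compound preincubation; data scaled to 57 uM ketoconazole as 100% inhibition.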
# [9] = target: Cytochrome P450 3A4 (Homo sapiens) (UniProt P08684); assay: qHTS Assay for Activators of Cytochrome P450 3A4 (AID 885); note: nearly all actives have a fitted effect of over 65% in size
# Outline: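 Activators are scored by enhanced luminescence from CYP3A4 conversion of luciferin-PPXE (25uM, equal to KM) to luciferin, after 60 min at RT with an NADPH-regenerating system.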
# [10] = Confirmation and Secondary Assay for Modulators of Hemoglobin Beta Chain Splicing at IVS2 654 locus (AID 910);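 note: HeLa cells stably carrying EGFP split by mutant beta-globin IVS2-654 intron; % of control where 0% means no effect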
# Outline: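 Readout: per-well total peak green fluorescence (488 nm ex, 500–520 nm em) from objects 5–250 µm, reflecting correct splicing of an EGFP-654 reporter. Compounds were applied for 2 days at 37 °C to overnight-plated HeLa EGFP-654 cells; controls were DMSO and 500 nM IVS2-654 PNA.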
# [11] = Confirmation and Secondary Assay for Modulators of Hemoglobin Beta Chain Splicing at IVS2 705 locus (AID 930);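 note: HeLa cells stably expressing the EGFP-705 splicing reporter; GFP fluorescence per well restored by corrected splicing of the IVS2-705 intron in EGFP; % of control where 0% means no effect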
# Outline: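 HeLa cells stably carrying EGFP interrupted by mutant beta-globin intron 2 (IVS2-705) treated 2 days at 37C with compound; 500 nM antisense PNA as control. Correct splicing read as total peak GFP intensity per well by laser-scanning cytometry.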
# [12] = qHTS Assay for Lipid Storage Modulators (AID 1519; calls by dose curve; for activity change, negative = inhibition: % is set by controls: 0 for no effect and ±100 for the full control effect); details: Drosophila S3 cells, BODIPY lipid droplet/cell ratio, laser cytometry, cells loaded with oleic acid
# Outline: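 Cells seeded at 5,000 per well were treated with compounds over a concentration series and loaded with oleic acid (400 uM, as added). Lipid droplet fluorescence (488 nm excitation, 500-530 nm channel) was read by laser-scanning cytometry and normalized to 20 uM Triacsin C.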
# [13] = target: Ubiquitin carboxyl-terminal hydrolase 1 (Homo sapiens) (UniProt O94782); assay: Inhibitors of USP1/UAF1: Pilot qHTS (AID 504865);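 note: rhodamine fluorescence freed from ubiquitin-rhodamine substrate followed over time; top concentration of the series differs between compounds; % is set by controls: 0 for no effect and ±100 for the full control effect; nearly all actives have a fitted effect of over 35% in size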
# Ubiquitin carboxyl-terminal hydrolase 1 (Homo sapiens), sequence (O94782 whole entry, looked up): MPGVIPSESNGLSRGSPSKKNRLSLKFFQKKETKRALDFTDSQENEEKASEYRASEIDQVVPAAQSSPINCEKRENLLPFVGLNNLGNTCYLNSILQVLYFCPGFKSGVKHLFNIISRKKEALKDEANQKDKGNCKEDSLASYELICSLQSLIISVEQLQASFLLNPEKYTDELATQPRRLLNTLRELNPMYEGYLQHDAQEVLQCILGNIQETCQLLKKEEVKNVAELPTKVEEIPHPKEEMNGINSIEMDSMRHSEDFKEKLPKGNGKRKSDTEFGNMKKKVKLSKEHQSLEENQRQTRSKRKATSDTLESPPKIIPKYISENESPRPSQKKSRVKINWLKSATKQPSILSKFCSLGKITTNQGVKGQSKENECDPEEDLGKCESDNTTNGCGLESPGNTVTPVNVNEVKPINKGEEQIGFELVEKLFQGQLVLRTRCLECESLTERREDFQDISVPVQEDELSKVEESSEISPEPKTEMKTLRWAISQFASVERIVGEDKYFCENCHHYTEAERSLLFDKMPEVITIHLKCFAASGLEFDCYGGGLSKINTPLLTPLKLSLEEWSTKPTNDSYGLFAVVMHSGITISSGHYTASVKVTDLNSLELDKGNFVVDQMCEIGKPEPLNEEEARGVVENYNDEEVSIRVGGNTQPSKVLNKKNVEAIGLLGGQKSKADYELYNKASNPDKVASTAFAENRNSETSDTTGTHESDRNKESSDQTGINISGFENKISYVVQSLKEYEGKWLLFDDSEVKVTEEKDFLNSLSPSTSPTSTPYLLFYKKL
# Outline: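 In 50mM HEPES pH 7.8 containing 0.5mM EDTA, 1mM TCEP, 0.1 mg/ml BSA and 0.01% Tween-20, 1nM USP1/UAF1 is exposed to compound for 15 min, then Ub-Rho (150nM final) is added and fluorescence is read over time.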
# [14] = Primary qHTS for inhibitors of nuclear receptor binding SET domain protein 2 (NSD2) in an RCH-ACV wild type WT cells (2C) (AID 1645877); note: nearly all actives have a fitted effect of over 70% in size; note: potency is the fitted concentration of half-maximal effect
# [15] = target: Calcium and integrin-binding protein 1 (Homo sapiens) (UniProt Q99828); assay: Primary qHTS for Identification of Calcium Integrin Binding Protein 1 (CIB1) Competitor (AID 1508620);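 note: GST tagged CIB1 binding a fluorescein labelled alphaIIb integrin peptide tracer; top concentration of the series differs between compounds; % is set by controls: 0 for no effect and ±100 for the full control effect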
# Calcium and integrin-binding protein 1 (Homo sapiens), sequence (Q99828 whole entry, looked up): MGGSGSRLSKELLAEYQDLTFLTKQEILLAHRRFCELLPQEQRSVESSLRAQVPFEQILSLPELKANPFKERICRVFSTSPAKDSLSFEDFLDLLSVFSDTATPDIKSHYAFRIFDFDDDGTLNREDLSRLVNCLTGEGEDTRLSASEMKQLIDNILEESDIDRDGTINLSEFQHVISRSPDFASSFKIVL
# Outline: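 CIB1-GST (1 uM final) and compound incubated 15 min at room temperature before adding FITC-alphaIIb peptide tracer (100 nM final). Competition for binding read by fluorescence polarization (ex 480, em 540) after another 15 min at room temperature.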
# [16] = target: N-terminal Xaa-Pro-Lys N-methyltransferase 1 (Homo sapiens) (UniProt Q9BV86); assay: Confirmatory qHTS for Inhibitors of N-terminal methyltransferase 1 (NTMT1): MTaseGlo Assay (AID 1645874)
# N-terminal Xaa-Pro-Lys N-methyltransferase 1 (Homo sapiens), sequence (Q9BV86 whole entry, looked up): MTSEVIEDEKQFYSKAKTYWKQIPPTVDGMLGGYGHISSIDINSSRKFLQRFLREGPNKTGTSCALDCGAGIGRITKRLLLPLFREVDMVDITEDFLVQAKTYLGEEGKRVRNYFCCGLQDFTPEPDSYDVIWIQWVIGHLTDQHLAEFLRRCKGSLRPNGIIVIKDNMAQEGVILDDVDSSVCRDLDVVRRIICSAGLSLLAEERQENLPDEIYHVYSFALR
# Outline: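 Enzyme mix (125 nM NTMT1, 100 uM SAM) + compound, 15 min RT; + 1 uM SPKRIA, 30 min RT, dark; MTase-Glo reagent 30 min, detection solution 30 min; luminescence. % inhibition vs no-enzyme/DMSO controls, 4-parameter Hill fit.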
# [17] = target: Catechol O-methyltransferase (Homo sapiens) (UniProt P21964); assay: Confirmatory Screen for Target Class Profiling of Small Molecule Inhibitors of Methyltransferases (AID 1745852; calls by dose curve; note: potency is the fitted concentration of half-maximal effect); details: MTase-Glo luminescence, SAH detection, recombinant enzyme; measured here: COMT max response; stronger effect = lower value
# Catechol O-methyltransferase (Homo sapiens), sequence (P21964 whole entry, looked up): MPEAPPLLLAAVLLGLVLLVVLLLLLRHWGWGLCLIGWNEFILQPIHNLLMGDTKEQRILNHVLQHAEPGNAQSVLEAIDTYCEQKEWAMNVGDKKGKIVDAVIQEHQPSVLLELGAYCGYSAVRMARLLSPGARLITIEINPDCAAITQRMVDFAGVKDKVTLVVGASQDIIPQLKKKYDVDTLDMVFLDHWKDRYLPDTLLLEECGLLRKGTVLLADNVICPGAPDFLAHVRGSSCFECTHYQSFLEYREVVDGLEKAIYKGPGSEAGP
# [18] = target: Guanidinoacetate N-methyltransferase (Homo sapiens) (UniProt Q14353); assay: as above; details: activity change, negative = inhibition: at 57.3 µM (top of the series) unless noted
# [19] = target: Nicotinamide N-methyltransferase (Homo sapiens) (UniProt P40261); assay: as above; details: MTase-Glo luminescence, SAH detection, recombinant enzyme; measured here: NNMT max response; stronger effect = lower value
# Nicotinamide N-methyltransferase (Homo sapiens), sequence (P40261 whole entry, looked up): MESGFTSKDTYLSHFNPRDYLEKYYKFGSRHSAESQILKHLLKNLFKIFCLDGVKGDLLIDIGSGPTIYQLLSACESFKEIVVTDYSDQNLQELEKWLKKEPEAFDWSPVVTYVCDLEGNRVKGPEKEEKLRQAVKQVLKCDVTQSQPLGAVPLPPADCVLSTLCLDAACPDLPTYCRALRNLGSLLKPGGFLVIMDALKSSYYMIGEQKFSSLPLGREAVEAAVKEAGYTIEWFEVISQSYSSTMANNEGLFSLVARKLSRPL
# [20] = target: Phenylethanolamine N-methyltransferase (Homo sapiens) (UniProt P11086); assay: as above; details: MTase-Glo luminescence, SAH detection, recombinant enzyme; measured here: PNMT max response; stronger effect = lower value
# Phenylethanolamine N-methyltransferase (Homo sapiens), sequence (P11086 whole entry, looked up): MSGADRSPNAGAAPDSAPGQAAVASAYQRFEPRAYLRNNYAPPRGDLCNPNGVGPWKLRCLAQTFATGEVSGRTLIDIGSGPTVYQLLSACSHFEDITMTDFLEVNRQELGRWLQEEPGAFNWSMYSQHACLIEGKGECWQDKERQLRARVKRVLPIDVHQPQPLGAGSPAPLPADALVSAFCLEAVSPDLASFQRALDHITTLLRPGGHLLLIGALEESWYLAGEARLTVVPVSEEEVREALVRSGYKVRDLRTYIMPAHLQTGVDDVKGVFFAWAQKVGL
# [21] = P-glycoprotein substrates identified in KB-3-1 adenocarcinoma cell line, qHTS therapeutic library screen (AID 1346986); note: % is set by controls: 0 for no effect and ±100 for the full control effect; nearly all actives have a fitted effect of over 60% in size
# Outline: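 Dose-response cytotoxicity, KB-3-1 vs P-gp-high KB-8-5-11, no colchicine in assay medium. Read: CellTiter-Glo at 72 h.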
structure (smiles),measurement,setting,value
C=CC(=O)Nc1cccc(C)c1Nc1ncc2cc(-c3c(Cl)c(OC)cc(OC)c3Cl)ccc2n1,Potency,[1],9.2 µM (active)
same,Potency,[2],11.7 µM (active)
same,Potency,[3],3.66 µM (active)
same,Potency,[4],inactive
same,Potency,[5],inactive
same,Z-AUC,[6],-0.505 (inactive)
same,Z-AUC,[6]; measured here: PEO1 parental Z-AUC,-0.983
same,Z-AUC,[6]; measured here: PEO4 Z-AUC,-1.33
same,Potency,[7]; HiBiT,15.7 µM (active)
same,"activity change, negative = inhibition","[7]; Viability, at 45.9 µM (top of the series)",1.08% (inactive)
COc1cc(OC)c2ccc(=O)oc2c1,Potency,[8],31.6 µM (active)
same,Potency,[9],inactive
same,outcome,[10],inactive
same,outcome,[11],inactive
same,"activity change, negative = inhibition",[12]; at 57.5 µM (top of the series),13.4% (inactive)
same,max response,[12]; measured here: cell count channel max response,9.58%
same,max response,[12]; measured here: lipid channel max response,25.2%
same,Potency,[13],inactive
same,Potency,[1],inactive
same,Potency,[3],inactive
same,Potency,[14],inactive
same,Potency,[4],25.5 µM (active)
Cc1nc(CN(C)c2ncnc3ccc(-c4ccc5c(c4)OCO5)cc23)cs1,Potency,[1],20.6 µM (active)
same,outcome,[15],inactive
same,Potency,[16],4.26 µM (active)
same,Potency,[3],8.2 µM (active)
same,Potency,[14],9.2 µM (active)
same,activity,[17],-89.6%
same,Potency,[18],19.2 µM (active)
same,activity,[19],-80.4%
same,activity,[20],-90.3%
same,Potency,[4],inactive
COC(=O)[C@]12CCC(C)(C)C[C@@H]1[C@@H]1C(=O)C=C3[C@]4(C)C=C(C#N)C(=O)C(C)(C)[C@@H]4CC[C@@]3(C)[C@]1(C)CC2,Potency,[1],1.46 µM (active)
COc1ccc2c(c1O)OC(C)(C)c1c-2ccc2c1C(=O)N(c1ccc(C(=O)c3ccccc3)cc1)C2=O,Potency,[21],inactive
same,Potency,[4],inactive
Cc1cn([C@H]2C[C@H](O)[C@@H](CO)O2)c(=O)nc1N,Potency,[1],inactive
same,Potency,[3],inactive
same,Potency,[14],inactive
same,Potency,[4],inactive
